From PubChem
Pf growth 96h – P. falciparum growth inhibition at 96 hours; Potency, µM (titrated, usually from 28.7 µM), for inactives: at the highest dose activity change, negative = inhibition, usual class: inhibitors; P. falciparum luciferase reporter growth, 96 h; 320,000 tested, 6.9% active; further: potency means the concentration at half of the fitted maximal effect; on the % scale 0 is the no-effect control and ±100 the full control effect
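96 h incubation, 37 C, 5% CO2, of luciferase-reporter P. falciparum-infected RBCs (2% hematocrit, 0.05% parasitemia final) with test compounds; endpoint luminescence.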
AMA1 RON2 block – disrupts binding of P. falciparum AMA1 to RON2 | AlphaScreen AMA1-biotinylated RON2 peptide binding | Potency, µM (top dose mostly 58.2 µM), without a hit: top-dose activity change, negative = inhibition, usual class: inhibitors | 360,000 tested, 0.2% active;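 further: potency means the concentration at half of the fitted maximal effect; 0% = vehicle wells and -100% = peptide control; nearly all actives have a fitted effect of over 45% in size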
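AMA1 (3D7) with his tag at 25 nM final met compounds first, then biotinylated RON2 peptide at 25 nM; detection used donor plus acceptor beads, 10 µg/mL apiece, read by AlphaScreen after 30 min at room temperature.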
Pf growth 48h – P. falciparum growth inhibition at 48 hours (one generation); P. falciparum luciferase growth in erythrocytes, 48 h; Potency, µM (titrated, usually from 28.7 µM), for inactives: at the top dose activity change, negative = inhibition, most hits filed as inhibitors; 310,000 tested, 5.9% active; further: potency means the concentration at half of the fitted maximal effect; on the % scale 0 is the no-effect control and ±100 the full control effect
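Compounds are pin-transferred into medium, infected erythrocytes (2% hematocrit, 0.1% parasitemia final) are added, and plates sit one parasite generation at 37 C in 5% CO2. Detection reagent is then added and luminescence measured.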
HCV inhibitor – HCV inhibition. Huh7.5.1 HCVcc-Cre infection, luciferase reporter, 44 h. 340,000 tested, 3.4% active. AID 651820. Potency, µM (doses to about 41.8 µM), inactives show at the highest dose activity change, negative = inhibition, most hits filed as inhibitors; further: potency means the concentration at half of the fitted maximal effect; on the % scale 0 is the no-effect control and ±100 the full control effect
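Seed cells (1,000/well) for 4 h; treat with compound and infect with HCVcc-Cre, moi about 0.5. Incubate 44 h, then detect luciferase activity.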
Cycloheximide cs – affects cycloheximide protein synthesis inhibition readout, counter-screen; 300,000 tested, 12% active; cell reporter, cycloheximide protein synthesis inhibition counterscreen; max response, %; AID 2314; in the data active means max response mostly above about 13%, no sharp cut-off; inactive means mostly below about 14%; further: read at 38.3 µM for the half of the compounds with a filed dose; 0% is about no effect
Shiga inhibitor – blocks Shiga toxin action in Vero cells; Vero cells, Shiga toxin protein synthesis inhibition reporter; inhibition, % at 38.7 µM; AID 2315; 290,000 tested, 9.2% active; in the data active means inhibition mostly above about 28%, no sharp cut-off; inactive means mostly below about 43%; further: 0% is about no effect
Active calls of the source: *; ! = repeats disagree; [ ] = dose if it differs, or a comment. Most compounds without a hit are left out; they make up all but 21% or so of the library. Unless noted, the call rests on the fitted dose curve; in most records, active means well fitted curve in the direction sought with a large enough effect; inconclusive means small, poorly fitted or top-dose-only effect, or another doubt; inactive means no such curve, though single readings can be large; an effect the other way counts as inactive or inconclusive.

How did COc1ccccc1C(c1nnnn1C(C)(C)C)N1CCN(C(=O)c2ccco2)CC1 (centres undefined) do in these assays?
Pf growth 96h: inconclusive; AMA1 RON2 block: -6%; Pf growth 48h: 4.7µM*; HCV inhibitor: 9%; Cycloheximide cs: 6; Shiga inhibitor: -7

How did CC(=O)Nc1ccc(NC(=O)CSc2nccn2Cc2ccco2)cc1 do in these assays?
Pf growth 96h: 41%; AMA1 RON2 block: -1%; Pf growth 48h: 41%; HCV inhibitor: -27%; Cycloheximide cs: 17*; Shiga inhibitor: 60*

Results for Cc1nn(CCOc2ccccc2)c(=O)n1-c1ccc(Cl)cc1 ?
Pf growth 96h: 215%; AMA1 RON2 block: 2%; Pf growth 48h: 122%; HCV inhibitor: 29%; Cycloheximide cs: 30*; Shiga inhibitor: 76*

How did Cc1cc(C(=O)NCCc2ccccc2)ccc1[N+](=O)[O-] do in these assays?
Pf growth 96h: 81%; AMA1 RON2 block: -3%; Pf growth 48h: 188%; HCV inhibitor: -8%; Cycloheximide cs: 55*; Shiga inhibitor: 54*

Results for COc1ccc(OCC(=O)Nc2ccc3c(c2)OCO3)cc1 ?
Pf growth 96h: -25%; AMA1 RON2 block: -24%; Pf growth 48h: 23%; HCV inhibitor: -13%; Cycloheximide cs: 13; Shiga inhibitor: 32

Results for COc1cc(O)c(CCC(=O)c2ccc(OC)c(OC)c2)c(OC)c1 ?
Pf growth 96h: inconclusive; AMA1 RON2 block: 0%; Pf growth 48h: -2%; HCV inhibitor: inconclusive; Cycloheximide cs: -4; Shiga inhibitor: -8

How did N#Cc1nc(-c2cccs2)oc1N1CCN(Cc2ccccc2)CC1 do in these assays?
Pf growth 96h: 28%; AMA1 RON2 block: inconclusive; Pf growth 48h: -18%; HCV inhibitor: inconclusive; Cycloheximide cs: 16*; Shiga inhibitor: 22

What do the screens show for `Cc1cccc(NC(=O)Nc2cc(C)cc(C)n2)c1`?
Pf growth 96h: -5%[5.75 µM]; AMA1 RON2 block: -3%; Pf growth 48h: 159%; HCV inhibitor: 1%; Cycloheximide cs: 65*; Shiga inhibitor: 148*

Results for Cc1ccc(S(=O)(=O)N2[C@@H](c3ccccc3F)C(C(=O)O)=CC[C@H]2c2cccs2)cc1 ?
Pf growth 96h: inconclusive; AMA1 RON2 block: -3%; Pf growth 48h: -17%; HCV inhibitor: 19%

What do the screens show for `CCOC(=O)c1cc(NC(=O)Cc2ccc(S(=O)(=O)N3CCOCC3)s2)cc(C(=O)OCC)c1`?
Pf growth 96h: 5.2µM*; AMA1 RON2 block: 6%; Pf growth 48h: 10µM*; HCV inhibitor: inconclusive

How did Cc1ccc(C(=O)NN=C2CCCC2)cc1C do in these assays?
AMA1 RON2 block: 30%; HCV inhibitor: 4%

Results for COC(=O)C1=C(N)Oc2cc(C)n(CCCn3ccnc3)c(=O)c2C1c1cccc(Cl)c1 (centres undefined) ?
AMA1 RON2 block: -12%; Pf growth 48h: 5.9µM*; HCV inhibitor: 13%; Cycloheximide cs: -5; Shiga inhibitor: -12

How did c1ccc2cc(C3N4CCCN34)ccc2c1 (centres undefined) do in these assays?
Pf growth 96h: 11%; AMA1 RON2 block: -2%; Pf growth 48h: 41%; HCV inhibitor: 19%; Cycloheximide cs: 24*; Shiga inhibitor: 24

What do the screens show for `COc1ccc(Cl)cc1Cn1c(C)c(C(=O)NCc2ccc(F)cc2)sc1=O`?
AMA1 RON2 block: -6%

Results for CC1(C)Cc2cccc(OCC(O)CN3CCN(c4ccccn4)CC3)c2O1 (centres undefined) ?
Pf growth 96h: inconclusive; AMA1 RON2 block: -1%; Pf growth 48h: 12µM*; HCV inhibitor: -1%; Cycloheximide cs: -3; Shiga inhibitor: -5

How did COc1ccc(NC(=O)Cn2nnc(C(=O)Nc3ccc(F)c(Cl)c3)c2N)cc1 do in these assays?
Pf growth 96h: 122%; AMA1 RON2 block: 0%; Pf growth 48h: -1%; HCV inhibitor: 12%; Cycloheximide cs: 10; Shiga inhibitor: 13

How did Cc1cc(/C=N/NC(N)=S)c(C)n1-c1ccc(Cl)c(Cl)c1 do in these assays?
Pf growth 96h: 12µM*; AMA1 RON2 block: 40%; Pf growth 48h: 13µM*; HCV inhibitor: inconclusive; Cycloheximide cs: -1; Shiga inhibitor: -47

Results for CCCCCC(=O)N1C[C@H](n2cc(COC(=O)c3ccccc3)nn2)[C@@H](O)C[C@@H]1c1ccc(OC)cc1 ?
AMA1 RON2 block: 6%

How did COCCCN(C(=O)CSCC(=O)Nc1ccc(C)cc1)c1c(N)n(Cc2ccccc2)c(=O)[nH]c1=O do in these assays?
AMA1 RON2 block: 1%; HCV inhibitor: inconclusive

How did Cc1nn(Cc2ccc(Cl)c(Cl)c2)c(C)c1NC(=O)c1cc(-c2ccco2)on1 do in these assays?
Pf growth 96h: 58%; AMA1 RON2 block: -4%; Pf growth 48h: inconclusive; HCV inhibitor: inconclusive; Cycloheximide cs: 3; Shiga inhibitor: 7

How did O=C(C[C@H]1C[C@H](C(=O)N2CCCCC2)[C@@]2(CCc3ccccc3)c3[nH]c4ccc(Cl)cc4c3CCN2C1=O)NCCCn1ccnc1 do in these assays?
AMA1 RON2 block: 0%; HCV inhibitor: 25µM*

How did COCC(C)n1c(C)cc(C(=O)COC(=O)CNC(=O)c2ccccc2)c1C (centres undefined) do in these assays?
Pf growth 96h: 36%; AMA1 RON2 block: -9%; Pf growth 48h: 30%; HCV inhibitor: 8%; Cycloheximide cs: 53*; Shiga inhibitor: 86*

How did O=C(COC(=O)C1=COCCO1)Nc1ccccc1OC(F)F do in these assays?
Pf growth 96h: 12%; AMA1 RON2 block: -2%; Pf growth 48h: 18%; HCV inhibitor: 17%; Cycloheximide cs: 5; Shiga inhibitor: 20

Results for Cc1ccc(C(=O)O/N=C(\N)c2ccccn2)cc1C ?
Pf growth 96h: 105%; AMA1 RON2 block: 50%; Pf growth 48h: -92%; HCV inhibitor: 23%; Cycloheximide cs: -4; Shiga inhibitor: -12

How did CCCc1nc(SCC(=O)c2ccc(OC)cc2)c2c(=O)n(C)c(=O)n(C)c2n1 do in these assays?
Pf growth 96h: -1%; Pf growth 48h: 17%; HCV inhibitor: 13%; Cycloheximide cs: -1; Shiga inhibitor: -5
